38 sequences from the OligoGym collection can be followed below.
Note: reference of the scale not given here.

In one experiment the target is NAA35. In words: pooled miR-30 sensor sort-seq; sequence = guide strand. The settings on record: shRNA.
TTATTCTATCTATTAATCTTGC gave a sensor-assay potency score (higher = more potent) of -0.493.

TTATTTTTGCATATCGAGGGAA: the sensor-assay potency score (higher = more potent) came out at 0.0226. On the same count and under the same terms, to TAATTATTTTTGCATATCGAGG belongs -1.65; to ATATATGTAATAGTACTCGTGC, 0.454; to TAGTTCACCATTTCTTCCCTTT, 0.00785. The same measure, in the same setting: to TACTGCTAAACATTGTTGGTGT belongs 0.709. Turning to TATATAGGTAGCACTTGGGGGA, the sensor-assay potency score (higher = more potent) is -0.0355. Still for that read-out and setting: under TTATATAGGTAGCACTTGGGGG stands -1.1; under TATGTAATAGTACTCGTGCATA, -1.06.

Regarding TTATTATATAGGTAGCACTTGG, the sensor-assay potency score (higher = more potent) is -0.806.

In turn, TCTATTAACCTCATGGTCCGGG gave a sensor-assay potency score (higher = more potent) of 0.321.

With TTAATTCTCGACAAGCTTCTTC, the sensor-assay potency score (higher = more potent) is 0.731.

Another experiment deals with NAALADL1. Described as above. Conditions: shRNA.
TTACAGAGCAGGTCTCTTGCAT showed a sensor-assay potency score (higher = more potent) of -0.148.

Turning to TTCTGCAGTGTTGATATGCGTT, the sensor-assay potency score (higher = more potent) was -0.417.

In turn, TTGTCGTAGATGCTCAGGTCGC came in with a sensor-assay potency score (higher = more potent) of -1.1. Still for that read-out and setting: to TTGATGTCGGCAGGGTCTGTGT belongs -1.45. Still for that read-out and setting: under TCTCACTGTAGTCACTGACTTT stands -1.01; under TAGACGCTCACATTCACCTGGC, 0.571. For the sequence TTCCCATACAGCACGTAGCGAT, the sensor-assay potency score (higher = more potent) is -0.768.

As to TCTGTGTACACCAGCACCCCAG, the sensor-assay potency score (higher = more potent) is -1.23. Same read-out and setting: to TTGAGGGGCAGGAAGAAGCTGT belongs -0.568; to TACAGAGCAGGTCTCTTGCATC, -0.894.

Another experiment addresses NAGA. The description is as above. The settings on record: shRNA.
In turn, TTCGAAAACTTCCAAATCCTGA gave a sensor-assay potency score (higher = more potent) of -0.213. Same read-out and setting: under TTGATGATCACTGTGAAGTTGG stands 0.614; under TTGAGCATGTCTACCTTCCACT, -1.03. The same measure, in the same setting: to TTGATTTTGATCATGAGTGGAT belongs 0.182. Still for that read-out and setting: under TTGGACAGGGCATAGAACCTGG stands -0.532. Regarding TTCGATGAGAGATTTTTCCTTG, the sensor-assay potency score (higher = more potent) stood at 0.59. Same read-out and setting: under TCATATATCACAGACCCGGTGA stands -0.0849; under TTTTCCTTGTGAATCCTGCGTC, 0.331.

Sequence TTGCTCAGCAACGTCTGTGGGG returned a sensor-assay potency score (higher = more potent) of -0.463. The same measure, in the same setting: under TTGTCCAGTGTGGTGCCTGGGT stands -0.646; under TTGTCCAGCATCAGCACCTGGG, -0.84; under TGAAGTTGGTTTCATCTCGGAG, -0.453.

Another experiment has as its target NAGPA. The description is as above. The settings on record: shRNA.
In turn, TTGAGCACAAAGGTGGCAGAGC came in with a sensor-assay potency score (higher = more potent) of -0.854. The same measure, in the same setting: to TTTCAGCAGGAACTCCGCCATT belongs -1.66; to AGTAGCAAGTCGTCGTCGCGGG, -1.2. TTCCTCTCTGCTCTGGACAGGA: the sensor-assay potency score (higher = more potent) is -0.227.
